Read-out in assay [1]: Pyruvate Dehydrogenase Kinase 4 (PDK4), PDK4 (gene 5166)
As to the kind of experiment: LTEA_HepaRG_PDK4: Life Technologies and Expression Analysis (LTEA) Assay for Pyruvate Dehydrogenase Kinase 4 (PDK4) using HepaRG (AID 2283525). The following applies: mRNA level, 48 h; actives raise or lower the signal. In a few lines: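 In this multiplexed human HepaRG expression assay, cells are treated 48 h with test chemicals across an eight-point range starting at 100 uM. PDK4 mRNA changes, normalized to ACTB/GAPDH/POLR2A, are fitted in both directions relative to vehicle.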

Read-out in assay [2]: NAD(P)H dehydrogenase [quinone] 1 (NQO1), NQO1 (gene 1728)
As to the kind of experiment: LTEA_HepaRG_NQO1: Life Technologies and Expression Analysis (LTEA) Assay for NAD(P)H dehydrogenase [quinone] 1 (NQO1) using HepaRG (AID 2283526). The following applies: mRNA level, 48 h; actives raise or lower the signal. In a few lines:
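Differentiated HepaRG cells, plated 48 h and then switched to serum-free induction medium, were exposed in duplicate for 48 h to 8-point half-log concentrations up to 100 uM in 0.5% DMSO. mRNA measured by qRT-PCR, normalized to ACTB, GAPDH, POLR2A; bidirectional fit versus DMSO.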

Read-out in assay [3]: Nuclear factor erythroid 2-related factor 2 (Homo sapiens) (UniProt Q16236)
As to the kind of experiment: LTEA_HepaRG_NFE2L2: Life Technologies and Expression Analysis (LTEA) Assay for Nuclear factor erythroid 2-related factor 2 (NFE2L2) Transcription Factor using HepaRG (AID 2283527).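 Further: TaqMan qRT-PCR transcript level normalised to ACTB GAPDH and POLR2A housekeeping genes.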 The following applies: mRNA level, 48 h; actives raise or lower the signal. In a few lines:
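Transcript level of NFE2L2 is the read-out, measured by microfluidic TaqMan qRT-PCR and normalized to three housekeeping genes. Human HepaRG cultures received test chemical for 48 h at up to 100 uM in half-log steps. Gain or loss of signal is fitted relative to 0.5% DMSO.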

Read-out in assay [4]: succinate dehydrogenase complex iron sulfur subunit B (SDHB), SDHB (gene 6390)
Kind of assay: LTEA_HepaRG_SDHB: Life Technologies and Expression Analysis (LTEA) Assay for succinate dehydrogenase complex iron sulfur subunit B (SDHB) using HepaRG (AID 2283528). The conditions noted are these: mRNA level, 48 h; actives raise or lower the signal. In a few lines: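 HepaRG, 48 h exposure, 8-pt half-log series from 100 uM in 0.5% DMSO, duplicates. Readout: SDHB mRNA by Fluidigm qRT-PCR vs housekeeping genes; bidirectional fit relative to DMSO.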

Read-out in assay [5]: Signal transducer and activator of transcription 3 (Homo sapiens) (UniProt P40763)
As to the kind of experiment: LTEA_HepaRG_STAT3: Life Technologies and Expression Analysis (LTEA) Assay for Signal transducer and activator of transcription (STAT3) using HepaRG (AID 2283529). The conditions noted are these: mRNA level, 48 h; actives raise or lower the signal. In a few lines:
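Read-out is STAT3 mRNA level by qRT-PCR, normalized to three housekeeping genes, in human HepaRG liver cells treated for 48 h. Concentrations ran from 100 uM downward in half-log steps; curves were fitted for gain or loss relative to 0.5% DMSO.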

Read-out in assay [6]: solute carrier (SLCO1B1), SLCO1B1 (gene 10599)
As to the kind of experiment: LTEA_HepaRG_SLCO1B1: Life Technologies and Expression Analysis (LTEA) Assay for solute carrier (SLCO1B1) using HepaRG (AID 2283530). The following applies: mRNA level, 48 h; actives raise or lower the signal. In a few lines:
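Human HepaRG cultures treated for 48 h with an eight-concentration half-log series topping at 100 uM; SLCO1B1 measured by qRT-PCR and fitted bidirectionally relative to DMSO.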

Read-out in assay [7]: sulfotransferase 2A1 (SULT2A1), SULT2A1 (gene 6822)
Kind of assay: LTEA_HepaRG_SULT2A1: Life Technologies and Expression Analysis (LTEA) Assay for sulfotransferase 2A1 (SULT2A1) using HepaRG (AID 2283531). The following applies: mRNA level, 48 h; actives raise or lower the signal. In a few lines: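 Gene-expression endpoint in a human liver cell line: SULT2A1 mRNA change after 48 h chemical treatment, curves fitted in both directions relative to 0.5% DMSO vehicle. Concentrations spanned eight half-log steps from 100 uM.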

Read-out in assay [8]: Transforming Growth Factor (TGFA), TGFA (gene 7039)
Kind of assay: LTEA_HepaRG_TGFA: Life Technologies and Expression Analysis (LTEA) Assay for Transforming Growth Factor (TGFA) using HepaRG (AID 2283532). The conditions noted are these: mRNA level, 48 h; actives raise or lower the signal. In a few lines:
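HepaRG (human liver line), 48 h exposure, 8 conc. half-log down from 100 uM, 0.5% DMSO vehicle, duplicates; serum-free induction medium. TGFA mRNA by TaqMan qRT-PCR, ACTB/GAPDH/POLR2A normalization; gain/loss fit vs DMSO.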

Read-out in assay [9]: Transforming Growth Factor (TGFB1), TGFB1 (gene 7040)
Kind of assay: LTEA_HepaRG_TGFB1: Life Technologies and Expression Analysis (LTEA) Assay for Transforming Growth Factor (TGFB1) Transporter using HepaRG (AID 2283533). The conditions noted are these: mRNA level, 48 h; actives raise or lower the signal. In a few lines: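 Eight-point concentration-response (max 100 uM, half-log) in HepaRG under serum-free induction conditions, 48 h. TGFB1 mRNA by qRT-PCR, housekeeping-normalized.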

Read-out in a further assay: TIMP1, TIMP1 (gene 7076)
As to the kind of experiment: LTEA_HepaRG_TIMP1: Life Technologies and Expression Analysis (LTEA) Assay for TIMP1 using HepaRG (AID 2283534).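 Further: TaqMan qRT-PCR signal normalized to ACTB GAPDH and POLR2A housekeeping genes.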 The conditions noted are these: mRNA level, 48 h; actives raise or lower the signal. In a few lines:
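TIMP1 induction or repression in HepaRG cells after 48 h chemical exposure (eight concentrations, highest 100 uM), assessed by normalized qRT-PCR with bidirectional fitting to DMSO controls.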

Read-out in assay [10]: Tumor necrosis factor receptor 1 (TNFRSF1A), TNFRSF1A (gene 7132)
Kind of assay: LTEA_HepaRG_TNFRSF1A: Life Technologies and Expression Analysis (LTEA) Assay for Tumor necrosis factor receptor 1 (TNFRSF1A) using HepaRG (AID 2283535). The conditions noted are these: mRNA level, 48 h; actives raise or lower the signal. In a few lines:
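Assay uses 48 h chemical treatment of differentiated HepaRG monolayers, tested in duplicate at eight concentrations from 100 uM downward in 0.5% DMSO. mRNA is normalized to ACTB, GAPDH and POLR2A, with induction or suppression fitted relative to vehicle.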

Read-out in assay [11]: Thyroid Hormone Responsive (THRSP), THRSP (gene 7069)
As to the kind of experiment: LTEA_HepaRG_THRSP: Life Technologies and Expression Analysis (LTEA) Assay for Thyroid Hormone Responsive (THRSP) using HepaRG (AID 2283536). The following applies: mRNA level, 48 h; actives raise or lower the signal. In a few lines:
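mRNA induction or loss relative to 0.5% DMSO vehicle was fitted bidirectionally across an eight-point curve whose highest exposure was 100 uM. Human HepaRG liver cells received chemicals in duplicate over 48 h before RNA extraction.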

Read-out in assay [12]: UDP glucuronosyltransferase (UGT1A1), UGT1A1 (gene 54658)
Kind of assay: LTEA_HepaRG_UGT1A1: Life Technologies and Expression Analysis (LTEA) Assay for UDP glucuronosyltransferase (UGT1A1) using HepaRG (AID 2283538). The following applies: mRNA level, 48 h; actives raise or lower the signal. In a few lines:
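Differentiated human HepaRG cells in serum-free induction medium were exposed in duplicate for 48 h to eight half-log concentrations up to 100 uM in 0.5% DMSO. UGT1A1 mRNA was quantified by TaqMan qRT-PCR, normalized to ACTB, GAPDH and POLR2A, and fitted bidirectionally against DMSO.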

Read-out in assay [13]: UDP glucuronosyltransferase (UGT1A6), UGT1A6 (gene 54578)
Kind of assay: LTEA_HepaRG_UGT1A6: Life Technologies and Expression Analysis (LTEA) Assay for UDP glucuronosyltransferase (UGT1A6) using HepaRG (AID 2283539). The conditions noted are these: mRNA level, 48 h; actives raise or lower the signal. In a few lines:
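Measures mRNA change in HepaRG hepatic cells exposed 48 h to chemicals (eight-point, maximum 100 uM, 0.5% DMSO vehicle) in serum-free induction medium. Expression normalized to endogenous controls; DMSO served as negative control and baseline.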

Read-out in assay [14]: X-box binding protein 1 (XBP1), XBP1 (gene 7494)
Kind of assay: LTEA_HepaRG_XBP1: Life Technologies and Expression Analysis (LTEA) Assay for X-box binding protein 1 (XBP1) using HepaRG (AID 2283540). The conditions noted are these: mRNA level, 48 h; actives raise or lower the signal. In a few lines:
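Eight concentrations (half-log, highest 100 uM, 0.5% DMSO) tested in duplicate on HepaRG cells over 48 h in serum-free induction medium; qRT-PCR of XBP1 normalised to ACTB, GAPDH, POLR2A.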

Assay [15] can be described thus: LTEA_HepaRG_LDH_cytotoxicity: Cytotoxicity Assessment in the Life Technologies and Expression Analysis (LTEA) Assay (AID 2283563; active means hit-call score of the fitted dose curve at least 0.9, where 1 is the maximum;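 on AC50: LDH activity released into spent culture medium as a marker of cell death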). In a few lines:
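Spent-medium LDH after 48 h chemical exposure of HepaRG cells in serum-free induction medium; eight concentrations, half-log dilutions from 100 uM, duplicate wells, fitted upward relative to 0.5% DMSO.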

The nature of assay [16]: ATG_XTT_Cytotoxicity: Cytotoxicity Assessment in the Attagene TRANS-FACTORIAL HepG2 Assay (AID 2283584; active means hit-call score of the fitted dose curve at least 0.9, where 1 is the maximum). In a few lines:
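24 h chemical exposure of reporter-transfected HepG2; XTT signal loss vs DMSO indicates cytotoxicity.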

Assay [17] can be described thus: TOX21_p53_BLA_p2_viability: Viability Assessment in the Tox21 HCT-116 p53 Agonism Beta-lactamase Assay, Phase 2 (AID 2283591; active means hit-call score of the fitted dose curve at least 0.9, where 1 is the maximum;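 further: compound exposure lasted 16 h at 37 °C; actives lower the ATP signal meaning cytotoxicity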). In a few lines: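 Cytotoxicity readout: CellTiter-Glo ATP luminescence, 30 min at room temperature, after the beta-lactamase read. Cells were HCT116 exposed 16 h at 37C to compounds pin-transferred at 217-fold dilution from DMSO stocks.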

Assay [18] deals with Cellular tumor antigen p53 (Homo sapiens) (UniProt P04637). As to the kind of experiment: TOX21_p53_BLA_p2_ratio: Tox21 HCT-116 p53 Agonism Beta-lactamase Assay, Ratio, Phase 2 (AID 2283592; active means hit-call score of the fitted dose curve at least 0.9, where 1 is the maximum). In a few lines: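 Human colon HCT116 cells with an inducible p53 beta-lactamase reporter are exposed to test chemicals for 16 h at 37C. Reporter induction is read as the 460/530 nm emission ratio after CCF4-AM loading, normalized to DMSO.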
Chain of Cellular tumor antigen p53 (Homo sapiens) (P04637 whole entry, looked up): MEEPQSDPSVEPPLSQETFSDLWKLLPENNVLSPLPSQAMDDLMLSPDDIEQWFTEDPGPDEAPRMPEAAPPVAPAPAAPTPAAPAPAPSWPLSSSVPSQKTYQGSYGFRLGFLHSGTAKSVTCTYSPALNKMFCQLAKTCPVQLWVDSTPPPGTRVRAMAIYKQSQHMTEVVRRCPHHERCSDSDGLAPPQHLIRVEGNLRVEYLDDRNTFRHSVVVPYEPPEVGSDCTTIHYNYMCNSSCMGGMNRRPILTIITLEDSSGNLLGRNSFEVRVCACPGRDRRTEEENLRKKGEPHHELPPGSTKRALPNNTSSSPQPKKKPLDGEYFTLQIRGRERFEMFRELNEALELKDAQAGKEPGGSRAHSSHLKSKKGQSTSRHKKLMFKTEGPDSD

Data on 3 compounds can be found in PubChem BioAssay (EPA / NIEHS).

Records with an inconclusive call do not appear. More than one record can exist for a structure, and the calls need not agree. Calls of active or inactive are those of the source. How the source made its calls, unless noted: active means hit-call score of the fitted dose curve at least 0.9, where 1 is the maximum; inactive means score below 0.9.

Chain of Signal transducer and activator of transcription 3 (Homo sapiens) (P40763 whole entry, looked up): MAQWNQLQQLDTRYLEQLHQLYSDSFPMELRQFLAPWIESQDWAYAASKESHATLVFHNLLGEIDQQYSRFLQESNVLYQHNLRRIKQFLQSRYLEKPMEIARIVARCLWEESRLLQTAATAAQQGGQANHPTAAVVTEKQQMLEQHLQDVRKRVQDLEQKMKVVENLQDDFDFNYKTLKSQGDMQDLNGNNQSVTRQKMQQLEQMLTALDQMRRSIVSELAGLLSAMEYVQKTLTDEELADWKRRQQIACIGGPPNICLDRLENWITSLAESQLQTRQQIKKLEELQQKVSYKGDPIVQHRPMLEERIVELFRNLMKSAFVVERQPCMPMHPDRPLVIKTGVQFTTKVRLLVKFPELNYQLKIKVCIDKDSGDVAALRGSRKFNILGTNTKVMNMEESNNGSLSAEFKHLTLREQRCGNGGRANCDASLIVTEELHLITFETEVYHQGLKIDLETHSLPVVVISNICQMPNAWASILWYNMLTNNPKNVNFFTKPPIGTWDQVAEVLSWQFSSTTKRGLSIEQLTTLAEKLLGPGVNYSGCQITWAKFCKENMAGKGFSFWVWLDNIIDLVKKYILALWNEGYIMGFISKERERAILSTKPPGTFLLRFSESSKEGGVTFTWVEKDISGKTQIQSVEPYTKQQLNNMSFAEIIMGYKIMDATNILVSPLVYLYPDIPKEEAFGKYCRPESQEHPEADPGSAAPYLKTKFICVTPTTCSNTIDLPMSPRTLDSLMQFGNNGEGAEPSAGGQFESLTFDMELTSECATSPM
Chain of Nuclear factor erythroid 2-related factor 2 (Homo sapiens) (Q16236 whole entry, looked up): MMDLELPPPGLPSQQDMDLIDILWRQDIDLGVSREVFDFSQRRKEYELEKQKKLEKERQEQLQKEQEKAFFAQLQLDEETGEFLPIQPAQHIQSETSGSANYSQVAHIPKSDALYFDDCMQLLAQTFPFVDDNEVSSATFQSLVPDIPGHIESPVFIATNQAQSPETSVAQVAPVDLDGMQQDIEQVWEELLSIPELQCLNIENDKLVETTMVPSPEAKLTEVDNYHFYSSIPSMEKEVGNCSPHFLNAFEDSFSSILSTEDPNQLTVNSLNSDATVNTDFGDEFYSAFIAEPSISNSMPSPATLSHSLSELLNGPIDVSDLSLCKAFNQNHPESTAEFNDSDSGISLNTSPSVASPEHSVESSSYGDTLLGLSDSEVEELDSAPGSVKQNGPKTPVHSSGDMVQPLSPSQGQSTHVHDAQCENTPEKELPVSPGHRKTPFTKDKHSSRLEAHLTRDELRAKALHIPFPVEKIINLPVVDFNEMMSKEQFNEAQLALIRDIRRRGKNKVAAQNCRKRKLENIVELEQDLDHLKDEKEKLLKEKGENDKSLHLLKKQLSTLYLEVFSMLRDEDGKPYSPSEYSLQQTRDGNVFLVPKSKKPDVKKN

For the compound `CCCCCCCCOC(=O)c1ccccc1C(=O)OCCCCCCCC`, the outcome in assay [1], in assay [2], in assay [3], in assay [4], in assay [5] and in assay [6] was inactive. For the same compound, the outcome in [7] was “inactive”; in assay [8], “inactive”; in assay [9], “inactive”; with TIMP1, TIMP1 (gene 7076), “inactive”; in assay [10] it was “inactive”; in assay [11], “inactive”. Also, the result in assay [12], in assay [13], in assay [14], in assay [15], in assay [16] and in assay [17] was inactive. Also, in assay [18], the result was inactive.

As for `CCOCCOC(C)=O`, the call in assay [1], in assay [2], in assay [3], in assay [4], in assay [5] and in assay [6] was inactive. For the same compound, the outcome in assay [7] was “inactive”; in assay [8] it was “inactive”; in assay [9], “inactive”; with TIMP1, TIMP1 (gene 7076), “inactive”; in assay [10], “inactive”; in [11], “inactive”. The call in [12], in assay [13], in assay [14], in [15], in assay [16] and in assay [17] was inactive. In addition, in assay [18], the result was inactive.

In the case of `C[C@]12CCC(=O)C=C1CC[C@@H]1[C@@H]2CC[C@@]2(C)[C@H]1CC[C@]2(C)O`, the concentration at half-maximal activity (AC50) (in general, the concentration giving half of the maximal activity seen) in [1] was 45.8 µM (active); in assay [9], 45.8 µM (active); in assay [10], 45.8 µM (active); in [11] it was 0.81 µM (active); in assay [12], 10.9 µM (active); in assay [13], 45.8 µM (active). For the same compound, the AC50 in assay [15] is 74 µM (active); in [18] it was 50.3 µM (active). In addition, the outcome in assay [2], in assay [3], in assay [4], in [5], in assay [6] and in assay [7] was inactive. The outcome is “inactive” in assay [8]; “inactive” with TIMP1, TIMP1 (gene 7076); “inactive” in assay [14]; “inactive” in assay [16]; “inactive” in [17]; “inactive” in assay [18].
